# Only a selection was taken, and hits are over-represented in it overall.
# BL2 CD40 inh – CD40 pathway inhibition in BL2 cells; BL2 NF-kB luciferase reporter, CD40L-induced, 4 h; inhibition, % at 10 µM; hit rate 0.94% among 83,000; AID 1053188;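 active = mean inhibition of at least 50% with a set share of replicates also reaching that level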;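 also: 0% = neutral control wells and 100% = IKK inhibitor VII at 50 µM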
# * hit, by the source's call; [ ] = another dose, or the depositor's remark.
SMILES,BL2 CD40 inh
C[C@H](CO)N1C[C@H](C)[C@H](CN(C)C(=O)[C@@H](Cc2ccccc2)N(C)C)OCc2ccccc2-c2ccccc2C1=O,-1[25 µM]
O=C(c1ccco1)N1CCN(S(=O)(=O)c2ccc3c(c2)CCN3C(=O)C2CCC2)CC1,9
CO[C@@H]1CN(C)C(=O)c2ccc(NS(C)(=O)=O)cc2OC[C@@H](C)N(S(=O)(=O)CC(F)(F)F)C[C@H]1C,-8[25 µM]
CC(C)(C)C(=O)COC(=O)c1ccc(N)c([N+](=O)[O-])c1,-65
NS(=O)(=O)c1ccc(Cl)c(S(N)(=O)=O)c1,10
COc1cccc(-c2ccc(C3[C@@H]4CN(C(=O)C5CCC5)C[C@H]3N4)cc2)c1 (stereo partly specified),3
CC(=O)Nc1nc2nc(-c3ccccc3)cc(-c3ccccc3)n2n1,30*
Cn1c(CO)nc2cc(N)ccc21,50*
CC(C)(O)C#Cc1cccc(-c2nc(C(=O)O)cc3c2[C@H](CCO)N(S(=O)C(C)(C)C)C3)c1 (stereo partly specified),-15[25 µM]
C[C@@H]1CCCCO[C@@H](CN(C)C(=O)Nc2ccc3c(c2)OCO3)[C@H](C)CN([C@@H](C)CO)C(=O)c2cc(NS(=O)(=O)c3ccc(F)cc3)ccc2O1,4[25 µM]
N#Cc1ccc(-c2cccc(-c3nc(C(=O)O)cc4c3[C@@H](CCO)N(CC3CCOCC3)C4)c2)cc1,4[25 µM]
C[C@@H]1CCCCO[C@@H](CN(C)CC2CCCCC2)[C@H](C)CN([C@@H](C)CO)C(=O)c2cc(NC(=O)Nc3ccc(C(F)(F)F)cc3)ccc2O1,18
CN1C(=O)c2cc(NC(=O)Nc3ccccc3Cl)ccc2OC[C@@H]2O[C@H](CC(=O)O)CC[C@H]21,-8[25 µM]
Cc1ccnc(Nc2nc3ccccc3o2)n1,68*
C[C@@H]1CN([C@@H](C)CO)C(=O)c2c(c3ccccc3n2C)-c2ccccc2CO[C@H]1CN(C)S(=O)(=O)c1ccc([N+](=O)[O-])cc1,55*[25 µM]
COC(=O)c1ccc(CN2CC(=O)N3[C@@H](CO)[C@H](c4ccc(-c5cccnc5)cc4)[C@@H]3C2)cc1,7[25 µM]
COc1ccc(S(=O)(=O)Nc2ccc3c(c2)C(=O)N([C@@H](C)CO)C[C@H](C)[C@@H](CN(C)Cc2ccc(C(F)(F)F)cc2)OCCCC[C@H](C)O3)cc1,15[25 µM]
COCC(=O)N1[C@H](CO)[C@H](c2ccc(-c3ccccc3OC)cc2)C12CN(C(C)=O)C2,-6[25 µM]
Cc1noc(C)c1S(=O)(=O)Nc1ccc2c(c1)C(=O)N([C@H](C)CO)C[C@@H](C)[C@H](CN(C)C(=O)Nc1cccc3ccccc13)OCCCC[C@@H](C)O2,75*[25 µM]
COC(=O)N(C)C[C@@H]1OCc2ccccc2-c2c(n(C)c3ccccc23)C(=O)N([C@@H](C)CO)C[C@@H]1C,-6
C[C@@H]1CN([C@@H](C)CO)C(=O)c2ccccc2-c2ccccc2CO[C@H]1CN(C)C(=O)[C@H](C)c1ccccc1,-1
CCN1C(=O)C(CC(=O)Nc2ccc(F)cc2)N(Cc2ccc3c(c2)OCO3)C1=S (stereo unspecified),-8
CCC(=O)N1[C@@H]2CN(C(=O)c3ccccc3F)c3ccccc3[C@@H]2[C@@H]1CO,19[25 µM]
CN1CCCCN2[C@H](C1)[C@@H](c1ccc(-c3ccc(F)cc3)cc1)[C@@H]2CO,5[25 µM]
NCC[C@@H]1CC[C@H](NC(=O)NC2CCCCC2)[C@H](CO)O1,2[25 µM]
SMILES,BL2 CD40 inh
CCCN1C[C@@H](C)[C@H](OC)CN(C)C(=O)c2cc(NC(=O)Nc3cccc(OC)c3)ccc2OC[C@@H]1C,6
O=C(NC1=NCCS1)c1cc2ccccc2o1,63*
C[C@@H]1CN([C@@H](C)CO)C(=O)c2c(c3ccccc3n2C)-c2ccccc2CO[C@H]1CN(C)C(=O)c1cc(Cl)cc(Cl)c1,29[25 µM]
O=C(c1ccncc1)N1CC[C@@H]2[C@H](CO)Nc3ccc(Br)cc3[C@@H]21,4[25 µM]
CC(C)NC(=O)Nc1ccc2c(c1)CC(=O)N(C)C[C@H](C)[C@@H](CN(C)C)O2,3
COc1ccc(-c2ccc(C3[C@H]4CNC[C@@H]3N4Cc3cncnc3)cc2)cc1 (stereo partly specified),-9[25 µM]
C[C@H](CO)N1C[C@H](C)[C@H](CN(C)C(=O)Nc2ccccc2C(F)(F)F)OCc2ccccc2-c2c(n(C)c3ccccc23)C1=O,38[25 µM]
CN1[C@H](C(=O)NC2CCC2)[C@@H](CO)[C@@H]2Cn3c(ccc(/C=C/c4ccccc4)c3=O)[C@@H]21,-9
Cc1ccccc1S(=O)(=O)N1[C@H](C#N)[C@@H](c2ccc(C#CC3CCCC3)cc2)[C@@H]1CO,11
Cc1cc(NC(=O)c2ccc(F)cc2)no1,-21
O=C(C1CCCCC1)N1CCCn2c1nc1ccccc12,9
O=C(C[C@H]1C[C@@H]2c3cc(NC(=O)NC4CCCC4)ccc3O[C@@H]2[C@H](CO)O1)NCc1ccccc1,0
CNC[C@H]1Oc2ccc(NC(=O)NC(C)C)cc2C(=O)N(C)C[C@H]1C,-1
CC(C)NC(=O)N(C)C[C@H]1Oc2ccccc2C(=O)N(C)C[C@@H]1C,4
Cc1ccc(-n2ncc3c(N4CCN(c5ccccc5)CC4)ncnc32)c(C)c1,15
COc1cccc(S(=O)(=O)N(C)C[C@@H]2OCc3ccccc3-c3c(n(C)c4ccccc34)C(=O)N([C@H](C)CO)C[C@H]2C)c1,64*[25 µM]
C[C@H](CO)N1C[C@H](C)[C@H](CN(C)Cc2cccc(F)c2)OCc2ccccc2-c2c(n(C)c3ccccc23)C1=O,10
CO[C@@H]1CN(C)C(=O)c2ccc(NC(=O)C3CCOCC3)cc2OC[C@@H](C)N(CC2CC2)C[C@@H]1C,-10
CC(C)OC(=O)c1cn(Cc2c(F)cccc2F)c2sc(-c3ccc(NC(=O)C(C)C)cc3)c(CN(C)Cc3ccccc3)c2c1=O,54*[25 µM]
COc1ccccc1NC(=O)N1CC(=O)N2[C@H](CO)[C@@H](c3ccc(C#CC(C)C)cc3)[C@H]2C1,16[25 µM]
O=C(C[C@@H]1CC[C@@H]2NC[C@H](O)COC[C@H]2O1)NCc1ccc2c(c1)OCO2,-3[25 µM]
O=C(c1ccco1)N(CCC(c1ccccc1)c1ccco1)Cc1ccccc1 (stereo unspecified),-1
O=C(C[C@@H]1C[C@H]2c3cc(NC(=O)c4cccnc4)ccc3O[C@H]2[C@H](CO)O1)NC1CCCC1,0
Cc1ccccc1-c1ccc(C2[C@@H]3CN(C(=O)Nc4cccc(F)c4)C[C@H]2N3)cc1 (stereo partly specified),62*[25 µM]
CCCN1CCC2(CC1)CN(Cc1ccccc1OC)[C@H](CO)c1c2c2ccc(OC)cc2n1C,-105
SMILES,BL2 CD40 inh
CC(C)NC(=O)Nc1ccc2c(c1)C(=O)N(C)C[C@@H](C)[C@H](CN(C)C(=O)NC(C)C)O2,-29
N#Cc1cccc(-c2ccc([C@@H]3[C@@H](CO)N4CCCCN(C(=O)Nc5cccc(F)c5)C[C@H]34)cc2)c1,17[25 µM]
Nc1nc(=O)c2ccccc2s1,51*
O=C(C1CCOCC1)N1CC(=O)N2[C@H](CO)[C@@H](c3ccc(C#CCc4ccccc4)cc3)[C@H]2C1,-6[25 µM]
C[C@H]1CCCCO[C@@H](CN(C)Cc2ccc(C(F)(F)F)cc2)[C@@H](C)CN([C@@H](C)CO)C(=O)c2cc(NC(=O)Nc3cccc4ccccc34)ccc2O1,18[25 µM]
O=C(Cc1ccccn1)N1CC2(C1)[C@@H](c1ccccc1)[C@H](CO)N2C(=O)c1ccncc1,-7[25 µM]
COc1ccc(CN=C2NN=C(c3cccc(OC)c3)CS2)cc1,-48
COc1cccc(NC(=O)N2C[C@H](O)COC[C@H]3O[C@@H](CC(=O)N(C)C)CC[C@@H]32)c1,-3[25 µM]
COc1ccc(NC(=O)COC(=O)Cc2c[nH]c3ccccc23)cc1Cl,-3
O=[N+]([O-])c1ccc(Sc2ccccn2)nc1,-12
CC(=O)NCCc1ccc(C(=O)COC(=O)C2CCCCC2)cc1,54*
Cc1ccnc(NC(=O)c2ccc(OCC3CCCO3)cc2)c1 (stereo unspecified),87*
O=C(Nc1ccccc1)N1C[C@@H]2[C@H](c3ccccc31)[C@H](CO)N2C(=O)c1ccccc1F,-23
O=C(/C=C\Nc1ccccc1Br)c1ccc2c(c1)OCO2,57*
O=S(=O)(Cc1ccccc1)N1[C@@H]2CNC[C@H]1C2c1ccc(/C=C/c2ccccc2)cc1 (stereo partly specified),-31
C[C@H]1CN([C@@H](C)CO)C(=O)c2cccc(NS(C)(=O)=O)c2O[C@@H]1CN(C)Cc1ccc(-c2ccccc2)cc1,-6[25 µM]
Cc1cc(C(=O)CN2C(=O)c3ccccc3S2(=O)=O)c(C)n1CC1CCCO1 (stereo unspecified),13
C[C@H]1CN(C)C(=O)Cc2cc(N(C)C)ccc2O[C@H]1CN(C)S(C)(=O)=O,5
Cc1cc(-c2nnc3n2N=C(c2ccc(-c4ccccc4)cc2)CS3)n[nH]1,19
C[C@@H]1CN([C@H](C)CO)C(=O)c2c(c3ccccc3n2C)-c2ccccc2CO[C@H]1CN(C)C(=O)c1cc(Cl)cc(Cl)c1,51*[25 µM]
O=C1CC(=O)OC(c2ccc([N+](=O)[O-])cc2)O1,86*
COCC(=O)N1[C@@H]2Cn3c(ccc(-c4ccccc4)c3=O)[C@H]1[C@@H](C(=O)NCc1ccccn1)[C@@H]2CO,1[25 µM]
OC(COc1ccc(-c2ccccc2)cc1)CN1CCCCC1 (stereo unspecified),-18

# Compound activity from PubChem.
